# Experimental data: publication PMC7862700, “An all-to-all approach to the identification of sequence-specific readers for epigenetic DNA modifications on cytosine”
# Tests used:
# Test in all cases: DAPPL (digital affinity profiling via proximity ligation, sequencing); 10 mM Tris-HCl pH 7.5, 50 mM NaCl, 1 mM DTT, 4% glycerol, room temperature, 30 min; GST-TFs on glutathione beads, 16-mer random dsDNA library, 0.1% formaldehyde crosslink after washing; high values mean tight binding
# [1] = target: T1, FLI1 (Homo sapiens, UniProt Q01543 1-452); conditions: protein: recombinant; tags: N-terminal GST; dsDNA, one strand shown
# T1 sequence: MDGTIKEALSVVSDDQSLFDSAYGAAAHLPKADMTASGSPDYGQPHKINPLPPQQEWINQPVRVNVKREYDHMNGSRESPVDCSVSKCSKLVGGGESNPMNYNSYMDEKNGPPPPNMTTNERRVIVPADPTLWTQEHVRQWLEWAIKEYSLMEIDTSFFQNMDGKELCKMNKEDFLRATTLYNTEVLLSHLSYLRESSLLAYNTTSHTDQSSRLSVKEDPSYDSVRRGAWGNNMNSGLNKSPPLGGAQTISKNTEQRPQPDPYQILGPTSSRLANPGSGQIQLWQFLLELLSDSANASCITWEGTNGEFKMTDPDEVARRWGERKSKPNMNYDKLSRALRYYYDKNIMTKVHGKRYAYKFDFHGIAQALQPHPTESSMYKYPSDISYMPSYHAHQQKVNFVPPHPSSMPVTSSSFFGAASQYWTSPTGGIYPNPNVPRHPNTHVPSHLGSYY
# Outline: (§1)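 GST fusions of human transcription factors were expressed in yeast and captured with glutathione beads. Once given DNA barcodes and pooled alongside a tag-only sample, they were incubated for 30 min at room temperature with 200 nmole of a random double-stranded 16-mer DNA library in Tris/NaCl/DTT/glycerol buffer, then washed, crosslinked (0.1% formaldehyde), proximity-ligated, PCR-amplified and sequenced on an Illumina NextSeq500. The binding signal of each hexamer is its read frequency for a factor divided by its frequency for the tag-only sample.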
# [2] = target: T2, ELK1 (Homo sapiens, UniProt P19419 1-428); conditions: protein: recombinant; tags: N-terminal GST; dsDNA, one strand shown
# T2 sequence: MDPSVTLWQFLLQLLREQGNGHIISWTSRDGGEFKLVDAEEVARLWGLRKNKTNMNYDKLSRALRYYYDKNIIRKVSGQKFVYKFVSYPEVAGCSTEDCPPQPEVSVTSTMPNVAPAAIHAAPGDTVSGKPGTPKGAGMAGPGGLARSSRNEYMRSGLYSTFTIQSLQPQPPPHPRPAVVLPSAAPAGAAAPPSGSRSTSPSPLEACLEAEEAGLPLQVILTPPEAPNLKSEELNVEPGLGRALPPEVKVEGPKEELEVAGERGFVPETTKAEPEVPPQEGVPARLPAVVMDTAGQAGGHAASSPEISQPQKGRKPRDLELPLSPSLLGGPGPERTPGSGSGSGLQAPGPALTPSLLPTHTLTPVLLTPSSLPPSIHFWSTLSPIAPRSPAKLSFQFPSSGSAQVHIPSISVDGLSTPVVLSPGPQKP
# Outline: as §1
# [3] = target: T3, GABPA (Homo sapiens, UniProt Q06546 1-454); conditions: protein: recombinant; tags: N-terminal GST; dsDNA, one strand shown
# T3 sequence: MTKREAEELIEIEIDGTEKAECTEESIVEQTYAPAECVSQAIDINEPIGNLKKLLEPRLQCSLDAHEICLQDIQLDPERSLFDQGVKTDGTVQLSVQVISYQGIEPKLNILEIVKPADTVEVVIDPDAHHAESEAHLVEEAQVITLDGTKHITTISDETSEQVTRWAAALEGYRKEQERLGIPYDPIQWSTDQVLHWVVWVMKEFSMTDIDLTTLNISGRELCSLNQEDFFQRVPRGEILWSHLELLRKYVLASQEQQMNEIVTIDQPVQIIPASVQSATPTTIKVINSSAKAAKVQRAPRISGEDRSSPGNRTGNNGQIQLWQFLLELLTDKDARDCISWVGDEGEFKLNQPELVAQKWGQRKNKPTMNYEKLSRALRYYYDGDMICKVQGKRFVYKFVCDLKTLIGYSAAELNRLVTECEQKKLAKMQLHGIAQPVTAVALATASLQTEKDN
# Outline: as §1
# [4] = target: T4, ERG (Homo sapiens, UniProt P11308 1-479); conditions: protein: recombinant; tags: N-terminal GST; dsDNA, one strand shown
# T4 sequence: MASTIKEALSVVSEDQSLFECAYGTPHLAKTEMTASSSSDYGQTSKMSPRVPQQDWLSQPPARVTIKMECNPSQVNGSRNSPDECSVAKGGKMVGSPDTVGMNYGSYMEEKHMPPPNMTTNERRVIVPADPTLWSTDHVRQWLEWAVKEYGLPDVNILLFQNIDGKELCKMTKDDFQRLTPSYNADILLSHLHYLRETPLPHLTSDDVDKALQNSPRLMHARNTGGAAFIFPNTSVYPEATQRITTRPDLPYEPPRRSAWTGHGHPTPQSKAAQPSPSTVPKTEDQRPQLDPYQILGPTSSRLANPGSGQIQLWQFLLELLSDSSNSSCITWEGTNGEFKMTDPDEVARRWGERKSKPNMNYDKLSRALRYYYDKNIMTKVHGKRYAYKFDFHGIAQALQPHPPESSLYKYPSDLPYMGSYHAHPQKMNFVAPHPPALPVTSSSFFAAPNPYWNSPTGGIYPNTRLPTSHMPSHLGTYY
# Outline: as §1
# [5] = target: ELF1 (Homo sapiens, UniProt P32519 1-619); conditions: protein: recombinant; tags: N-terminal GST; dsDNA, one strand shown
# Outline: as §1
# [6] = target: T5, EHF (Homo sapiens, UniProt Q9NZC4 1-300); conditions: protein: recombinant; tags: N-terminal GST; dsDNA, one strand shown
# T5 sequence: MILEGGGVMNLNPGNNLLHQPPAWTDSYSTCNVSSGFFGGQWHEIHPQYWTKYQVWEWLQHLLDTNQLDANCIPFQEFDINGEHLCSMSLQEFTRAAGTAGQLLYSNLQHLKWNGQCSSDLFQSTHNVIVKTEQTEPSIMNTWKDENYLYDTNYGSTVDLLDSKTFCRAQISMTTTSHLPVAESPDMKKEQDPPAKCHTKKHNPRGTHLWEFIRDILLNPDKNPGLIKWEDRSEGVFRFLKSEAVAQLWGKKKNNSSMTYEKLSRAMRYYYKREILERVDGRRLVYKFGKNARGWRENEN
# Outline: as §1
# [7] = target: SPI1 (Homo sapiens, UniProt P17947 1-270); conditions: protein: recombinant; tags: N-terminal GST; dsDNA, one strand shown
# Outline: as §1
# [8] = target: SPIB (Homo sapiens, UniProt Q01892 1-262); conditions: protein: recombinant; tags: N-terminal GST; dsDNA, one strand shown
# Outline: as §1
# [9] = target: T6, ELK3 (Homo sapiens, UniProt P41970 1-407); conditions: protein: recombinant; tags: N-terminal GST; dsDNA, one strand shown
# T6 sequence: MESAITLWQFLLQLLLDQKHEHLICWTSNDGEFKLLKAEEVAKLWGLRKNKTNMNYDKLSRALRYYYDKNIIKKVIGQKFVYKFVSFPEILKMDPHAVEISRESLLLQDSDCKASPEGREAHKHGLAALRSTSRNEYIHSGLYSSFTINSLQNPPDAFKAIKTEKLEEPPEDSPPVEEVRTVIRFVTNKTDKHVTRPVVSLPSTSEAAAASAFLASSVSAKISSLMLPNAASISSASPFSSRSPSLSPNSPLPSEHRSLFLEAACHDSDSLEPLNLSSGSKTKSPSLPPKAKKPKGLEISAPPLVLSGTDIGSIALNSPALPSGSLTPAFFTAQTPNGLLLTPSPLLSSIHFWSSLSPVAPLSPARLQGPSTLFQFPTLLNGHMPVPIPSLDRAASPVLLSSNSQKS
# Outline: as §1
# [10] = target: T7, FEV (Homo sapiens, UniProt Q99581 1-238); conditions: protein: recombinant; tags: N-terminal GST; dsDNA, one strand shown
# T7 sequence: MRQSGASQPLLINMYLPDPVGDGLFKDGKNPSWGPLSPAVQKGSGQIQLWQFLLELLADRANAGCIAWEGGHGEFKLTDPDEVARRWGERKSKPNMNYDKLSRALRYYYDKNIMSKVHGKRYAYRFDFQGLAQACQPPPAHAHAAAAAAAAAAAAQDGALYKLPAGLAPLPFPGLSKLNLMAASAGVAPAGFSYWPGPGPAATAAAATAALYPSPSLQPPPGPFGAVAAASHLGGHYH
# Outline: as §1
# [11] = target: ETV5 (Homo sapiens, UniProt P41161 1-510); conditions: protein: recombinant; tags: N-terminal GST; dsDNA, one strand shown
# Outline: as §1
# [12] = target: HSF1 (Homo sapiens, UniProt Q00613 1-529); conditions: protein: recombinant; tags: N-terminal GST; chain copies: 3; dsDNA, one strand shown
# Outline: as §1
# [13] = target: T8, SPIC (Homo sapiens, UniProt Q8N5J4 1-248); conditions: protein: recombinant; tags: N-terminal GST; dsDNA, one strand shown
# T8 sequence: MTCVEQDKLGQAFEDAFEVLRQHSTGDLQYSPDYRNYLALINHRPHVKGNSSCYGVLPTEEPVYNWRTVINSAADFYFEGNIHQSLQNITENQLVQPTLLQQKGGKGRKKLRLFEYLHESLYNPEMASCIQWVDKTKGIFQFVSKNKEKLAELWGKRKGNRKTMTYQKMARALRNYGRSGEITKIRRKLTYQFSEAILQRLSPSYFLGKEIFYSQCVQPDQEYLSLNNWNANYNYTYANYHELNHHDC
# Outline: as §1
# [14] = target: ELF4 (Homo sapiens, UniProt Q99607 1-663); conditions: protein: recombinant; tags: N-terminal GST; dsDNA, one strand shown
# Outline: as §1
# [15] = target: T9, ELK4 (Homo sapiens, UniProt P28324-2 1-405); conditions: protein: recombinant; tags: N-terminal GST; dsDNA, one strand shown
# T9 sequence: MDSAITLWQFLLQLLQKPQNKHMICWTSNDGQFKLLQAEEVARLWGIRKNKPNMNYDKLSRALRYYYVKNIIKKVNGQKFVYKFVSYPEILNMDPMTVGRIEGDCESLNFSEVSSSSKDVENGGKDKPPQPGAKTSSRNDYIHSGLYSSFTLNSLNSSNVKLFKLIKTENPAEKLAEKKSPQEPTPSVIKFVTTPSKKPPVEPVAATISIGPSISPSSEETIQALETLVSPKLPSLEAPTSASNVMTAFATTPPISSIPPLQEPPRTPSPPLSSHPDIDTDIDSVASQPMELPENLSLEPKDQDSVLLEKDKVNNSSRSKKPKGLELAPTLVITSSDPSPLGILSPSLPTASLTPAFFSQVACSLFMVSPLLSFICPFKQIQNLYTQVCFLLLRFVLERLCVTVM
# Outline: as §1
# [16] = target: T10, ETV2 (Homo sapiens, UniProt O00321 1-342); conditions: protein: recombinant; tags: N-terminal GST; dsDNA, one strand shown
# T10 sequence: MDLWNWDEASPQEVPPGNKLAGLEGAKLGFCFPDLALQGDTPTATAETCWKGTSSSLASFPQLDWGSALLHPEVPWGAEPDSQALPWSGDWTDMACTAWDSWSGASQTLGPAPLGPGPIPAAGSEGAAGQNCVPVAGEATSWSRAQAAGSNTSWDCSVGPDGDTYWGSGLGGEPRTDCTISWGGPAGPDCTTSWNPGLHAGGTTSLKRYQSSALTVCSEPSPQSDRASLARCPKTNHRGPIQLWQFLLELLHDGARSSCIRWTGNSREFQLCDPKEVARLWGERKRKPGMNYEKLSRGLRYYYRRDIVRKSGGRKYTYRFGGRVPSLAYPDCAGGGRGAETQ
# Outline: as §1
# [17] = target: T11, ELF3 (Homo sapiens, UniProt P78545 1-371); conditions: protein: recombinant; tags: N-terminal GST; dsDNA, one strand shown
# T11 sequence: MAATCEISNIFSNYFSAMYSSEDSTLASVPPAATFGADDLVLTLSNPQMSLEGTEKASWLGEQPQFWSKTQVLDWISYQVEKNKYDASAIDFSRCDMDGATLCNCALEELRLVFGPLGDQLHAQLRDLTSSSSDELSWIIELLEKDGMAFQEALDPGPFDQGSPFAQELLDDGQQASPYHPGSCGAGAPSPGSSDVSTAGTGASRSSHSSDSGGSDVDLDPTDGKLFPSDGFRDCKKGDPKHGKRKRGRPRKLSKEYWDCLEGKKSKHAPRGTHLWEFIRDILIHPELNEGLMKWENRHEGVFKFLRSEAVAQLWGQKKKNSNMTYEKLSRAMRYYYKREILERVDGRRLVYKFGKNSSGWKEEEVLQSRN
# Outline: as §1
# [18] = target: CRX (Homo sapiens, UniProt O43186 1-299); conditions: protein: recombinant; tags: N-terminal GST; dsDNA, one strand shown
# Outline: as §1
# [19] = target: ETV1 (Homo sapiens, UniProt P50549 1-477); conditions: protein: recombinant; tags: N-terminal GST; dsDNA, one strand shown
# Outline: as §1
# CRX, sequence (O43186 whole entry): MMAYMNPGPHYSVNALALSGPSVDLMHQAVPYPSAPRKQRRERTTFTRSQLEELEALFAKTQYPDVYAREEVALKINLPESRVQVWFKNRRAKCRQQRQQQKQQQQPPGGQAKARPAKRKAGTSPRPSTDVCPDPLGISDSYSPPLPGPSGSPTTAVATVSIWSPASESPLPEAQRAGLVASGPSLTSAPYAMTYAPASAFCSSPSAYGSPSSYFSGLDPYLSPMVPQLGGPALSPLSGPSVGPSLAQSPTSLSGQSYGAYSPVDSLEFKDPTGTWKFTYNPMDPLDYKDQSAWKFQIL
# ETV5, sequence (P41161 whole entry): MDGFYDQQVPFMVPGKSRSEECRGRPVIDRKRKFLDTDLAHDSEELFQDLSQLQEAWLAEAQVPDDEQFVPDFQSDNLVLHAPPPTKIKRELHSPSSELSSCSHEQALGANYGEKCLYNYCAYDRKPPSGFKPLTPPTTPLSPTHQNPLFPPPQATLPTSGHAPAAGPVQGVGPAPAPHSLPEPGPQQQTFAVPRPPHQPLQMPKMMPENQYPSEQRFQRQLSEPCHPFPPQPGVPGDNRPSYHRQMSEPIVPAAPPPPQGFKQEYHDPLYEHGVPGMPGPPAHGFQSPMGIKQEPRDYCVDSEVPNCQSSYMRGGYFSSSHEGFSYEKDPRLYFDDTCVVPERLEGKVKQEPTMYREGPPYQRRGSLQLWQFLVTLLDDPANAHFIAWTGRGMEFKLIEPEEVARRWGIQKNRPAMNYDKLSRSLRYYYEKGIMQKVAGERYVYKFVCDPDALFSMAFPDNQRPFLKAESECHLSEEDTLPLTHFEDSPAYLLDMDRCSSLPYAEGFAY
# HSF1, sequence (Q00613 whole entry): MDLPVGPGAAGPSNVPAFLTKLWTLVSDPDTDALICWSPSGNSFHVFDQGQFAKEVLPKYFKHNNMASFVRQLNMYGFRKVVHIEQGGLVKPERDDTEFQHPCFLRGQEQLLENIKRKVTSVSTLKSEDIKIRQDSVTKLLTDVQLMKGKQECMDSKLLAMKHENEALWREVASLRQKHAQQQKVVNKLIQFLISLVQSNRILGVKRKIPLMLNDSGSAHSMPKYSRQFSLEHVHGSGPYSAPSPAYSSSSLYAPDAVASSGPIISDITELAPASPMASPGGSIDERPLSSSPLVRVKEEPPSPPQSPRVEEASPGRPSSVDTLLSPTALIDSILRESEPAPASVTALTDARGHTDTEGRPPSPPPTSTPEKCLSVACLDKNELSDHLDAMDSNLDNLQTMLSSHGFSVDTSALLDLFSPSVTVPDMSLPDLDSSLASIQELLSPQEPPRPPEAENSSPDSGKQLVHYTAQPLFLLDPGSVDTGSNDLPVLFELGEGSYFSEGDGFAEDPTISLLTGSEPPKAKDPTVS
# SPIB, sequence (Q01892 whole entry): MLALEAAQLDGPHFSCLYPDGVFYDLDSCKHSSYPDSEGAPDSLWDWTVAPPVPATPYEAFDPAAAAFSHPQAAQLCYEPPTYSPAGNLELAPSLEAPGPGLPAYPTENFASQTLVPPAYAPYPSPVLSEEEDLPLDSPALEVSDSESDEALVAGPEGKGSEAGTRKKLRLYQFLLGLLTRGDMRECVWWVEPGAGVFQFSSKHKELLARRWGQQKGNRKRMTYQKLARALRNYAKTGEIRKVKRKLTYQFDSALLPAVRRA
# ETV1, sequence (P50549 whole entry): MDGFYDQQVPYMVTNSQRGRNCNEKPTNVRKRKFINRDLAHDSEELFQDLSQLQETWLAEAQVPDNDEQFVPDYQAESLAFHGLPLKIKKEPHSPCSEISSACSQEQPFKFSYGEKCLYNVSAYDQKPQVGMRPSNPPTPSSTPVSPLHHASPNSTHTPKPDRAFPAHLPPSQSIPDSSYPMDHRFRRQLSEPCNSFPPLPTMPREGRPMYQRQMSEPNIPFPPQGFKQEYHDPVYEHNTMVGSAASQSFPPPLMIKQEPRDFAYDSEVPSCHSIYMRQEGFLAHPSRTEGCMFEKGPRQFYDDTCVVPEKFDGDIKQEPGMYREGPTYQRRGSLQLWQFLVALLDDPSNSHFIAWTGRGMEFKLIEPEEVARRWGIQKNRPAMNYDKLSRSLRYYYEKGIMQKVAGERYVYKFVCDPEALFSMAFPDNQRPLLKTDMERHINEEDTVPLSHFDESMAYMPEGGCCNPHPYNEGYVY
# ELF1, sequence (P32519 whole entry): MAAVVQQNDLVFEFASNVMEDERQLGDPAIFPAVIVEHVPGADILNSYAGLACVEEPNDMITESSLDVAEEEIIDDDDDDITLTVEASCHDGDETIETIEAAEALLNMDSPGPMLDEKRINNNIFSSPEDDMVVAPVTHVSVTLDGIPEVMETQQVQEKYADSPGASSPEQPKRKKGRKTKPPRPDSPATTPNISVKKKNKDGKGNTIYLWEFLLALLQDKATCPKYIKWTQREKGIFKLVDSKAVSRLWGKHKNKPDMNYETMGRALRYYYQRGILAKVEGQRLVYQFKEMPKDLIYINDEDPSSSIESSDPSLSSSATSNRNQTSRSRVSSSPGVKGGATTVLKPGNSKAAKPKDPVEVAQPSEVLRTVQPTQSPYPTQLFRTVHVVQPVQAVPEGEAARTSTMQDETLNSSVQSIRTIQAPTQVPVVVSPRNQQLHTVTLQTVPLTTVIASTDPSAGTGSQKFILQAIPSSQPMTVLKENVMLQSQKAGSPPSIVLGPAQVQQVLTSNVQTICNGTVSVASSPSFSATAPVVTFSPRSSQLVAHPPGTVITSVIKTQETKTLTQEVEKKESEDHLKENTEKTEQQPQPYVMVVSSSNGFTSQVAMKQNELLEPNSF
# ELF4, sequence (Q99607 whole entry): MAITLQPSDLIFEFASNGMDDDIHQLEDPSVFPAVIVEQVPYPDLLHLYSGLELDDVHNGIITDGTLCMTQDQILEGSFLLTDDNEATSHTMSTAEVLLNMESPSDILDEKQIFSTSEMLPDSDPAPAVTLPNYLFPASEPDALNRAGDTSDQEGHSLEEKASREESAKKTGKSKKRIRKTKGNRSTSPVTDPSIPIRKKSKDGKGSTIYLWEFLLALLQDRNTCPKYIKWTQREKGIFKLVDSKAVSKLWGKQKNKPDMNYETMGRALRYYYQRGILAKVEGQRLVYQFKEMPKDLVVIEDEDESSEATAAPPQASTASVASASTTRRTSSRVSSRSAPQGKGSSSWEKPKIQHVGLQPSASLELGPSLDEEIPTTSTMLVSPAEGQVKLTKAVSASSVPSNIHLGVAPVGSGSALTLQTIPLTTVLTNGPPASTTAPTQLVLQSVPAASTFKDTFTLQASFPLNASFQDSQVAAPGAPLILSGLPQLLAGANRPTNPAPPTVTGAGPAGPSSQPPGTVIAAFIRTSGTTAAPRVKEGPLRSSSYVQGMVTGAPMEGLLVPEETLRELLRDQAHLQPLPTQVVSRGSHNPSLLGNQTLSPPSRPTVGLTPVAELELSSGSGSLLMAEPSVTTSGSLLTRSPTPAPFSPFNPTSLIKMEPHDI
sequence,measurement,setting,value
CGAAAC,binding signal,[1],"1.14 fold enrichment (6-mer frequency, TF over GST control)"
same,binding signal,[2],"1.15 fold enrichment (6-mer frequency, TF over GST control)"
same,binding signal,[3],"1.08 fold enrichment (6-mer frequency, TF over GST control)"
same,binding signal,[4],"1.21 fold enrichment (6-mer frequency, TF over GST control)"
same,binding signal,[5],"1.23 fold enrichment (6-mer frequency, TF over GST control)"
same,binding signal,[6],"1.17 fold enrichment (6-mer frequency, TF over GST control)"
same,binding signal,[7],"1.21 fold enrichment (6-mer frequency, TF over GST control)"
same,binding signal,[8],"1.16 fold enrichment (6-mer frequency, TF over GST control)"
same,binding signal,[9],"1.07 fold enrichment (6-mer frequency, TF over GST control)"
same,binding signal,[10],"1.2 fold enrichment (6-mer frequency, TF over GST control)"
same,binding signal,[11],"1.25 fold enrichment (6-mer frequency, TF over GST control)"
same,binding signal,[12],"1.58 fold enrichment (6-mer frequency, TF over GST control)"
same,binding signal,[13],"1.27 fold enrichment (6-mer frequency, TF over GST control)"
same,binding signal,[14],"1.2 fold enrichment (6-mer frequency, TF over GST control)"
same,binding signal,[15],"1.15 fold enrichment (6-mer frequency, TF over GST control)"
same,binding signal,[16],"1.22 fold enrichment (6-mer frequency, TF over GST control)"
same,binding signal,[17],"1.15 fold enrichment (6-mer frequency, TF over GST control)"
same,binding signal,[18],"1.02 fold enrichment (6-mer frequency, TF over GST control)"
same,binding signal,[19],"1.21 fold enrichment (6-mer frequency, TF over GST control)"
